CYP2C9 activ: human CYP2C9 activators, primary screen, biochemical, luminescence | activation factor at 5 µM | 96,000 tested, 1.4% active | AID 1024, 2008 | recombinant CYP2C9, luciferin-H conversion; stronger effect = higher value; factor 1 = untreated enzyme, 0 = blocked;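 active = activation factor of 2 or more for CYP2C9 at a 5 µM dose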;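 also: 0 = sulfaphenazole-blocked wells and 1 = vehicle-only wells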
Target sequence (P11712 whole entry, looked up): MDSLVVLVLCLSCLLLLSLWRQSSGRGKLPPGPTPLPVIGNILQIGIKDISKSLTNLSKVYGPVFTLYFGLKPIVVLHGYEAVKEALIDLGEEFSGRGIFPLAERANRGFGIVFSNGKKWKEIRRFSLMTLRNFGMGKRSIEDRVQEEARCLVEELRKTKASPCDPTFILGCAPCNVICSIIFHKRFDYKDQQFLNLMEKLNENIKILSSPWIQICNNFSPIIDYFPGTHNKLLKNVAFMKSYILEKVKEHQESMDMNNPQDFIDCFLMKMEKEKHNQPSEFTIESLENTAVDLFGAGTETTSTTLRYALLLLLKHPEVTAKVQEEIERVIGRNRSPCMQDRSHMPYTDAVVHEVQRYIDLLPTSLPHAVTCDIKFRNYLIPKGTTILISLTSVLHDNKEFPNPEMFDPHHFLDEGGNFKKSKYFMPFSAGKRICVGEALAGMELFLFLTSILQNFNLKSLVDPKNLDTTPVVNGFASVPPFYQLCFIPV
CYP2C19 activ: human CYP2C19 activators, primary screen, biochemical, luminescence; AID 1025, 2008; recombinant CYP2C19, luciferin-H EGE luminescence; stronger effect = higher value; 0 = fully inhibited enzyme, 1 = untreated enzyme; activation factor at 5 µM; 96,000 tested, under 10 active; Cytochrome P450 2C19 (Homo sapiens), P33261;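 active = activation factor of at least 2 at 5 µM in the primary screen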;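 also: 0 = wells with 2.5 mM tranylcypromine and 1 = vehicle-only wells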
CYP2C19 inhib: blockers of cytochrome P450 2C19 activity – biochemical, luminescence, ADME assay, primary screen; CYP2C19 Supersomes, luciferin-H EGE luminescence, 30 min; inhibition, % at 5 µM; 96,000 tested, 21% active; AID 778, 2007;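 active = CYP2C19 inhibition above a set limit at 5 µM in the primary screen, cut at about 50% in these data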;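 also: plate controls were negative control wells for no effect and 2.5 mM tranylcypromine positive control for full effect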
CYP2C9 inhib: blockers of cytochrome P450 2C9 activity – biochemical, luminescence, ADME assay, primary screen. P11712. CYP2C9 Supersomes, luciferin-H conversion. inhibition, % at 5 µM. 96,000 tested, 20% active. AID 777, 2007;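 active = blocking of liver enzyme CYP2C9 beyond about 50% at 5 µM, limit read from the data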
Starred values were filed as active, the others as inactive. Shown are actives, neighbours in structure and some others; about 31% of the full set was active somewhere.

How did COc1ccc(C(=O)NCc2nnc(SCC(=O)Nc3cccc(C(F)(F)F)c3)o2)cc1OC do in these assays?
CYP2C9 activ: 1.2; CYP2C19 activ: 0.5; CYP2C19 inhib: 54*; CYP2C9 inhib: -18

How did COC(=O)CC(NC(=O)c1ccc(C)cc1)c1ccccc1 (stereo not given) do in these assays?
CYP2C9 activ: 0.6; CYP2C19 activ: 0.3; CYP2C19 inhib: 69*; CYP2C9 inhib: 39

What do the screens show for `O=C(CN1CCOCC1)Nc1scc(-c2ccccc2)c1C(=O)N1CCOCC1`?
CYP2C9 activ: 0.7; CYP2C19 activ: 0.8; CYP2C19 inhib: 25; CYP2C9 inhib: 32

Results for COc1ccccc1NC(=O)N1CCCC(C(=O)Nc2cccc(C)c2C)C1 (stereo not given) ?
CYP2C9 activ: 1.1; CYP2C19 activ: 1.1; CYP2C19 inhib: -6; CYP2C9 inhib: -12

Results for CCN(CC)C(=O)COc1ccc(-c2nnc(N3CCCCC3)c3ccccc23)cc1 ?
CYP2C9 activ: 0.2; CYP2C19 activ: 0.5; CYP2C19 inhib: 52*; CYP2C9 inhib: 80*

What do the screens show for `O/N=C/CCn1c(=S)sc2ccccc21`?
CYP2C9 activ: 5.1*; CYP2C19 activ: 0.5; CYP2C19 inhib: 50; CYP2C9 inhib: -409

How did CCCn1nnc(NC(=O)c2ccc(Br)o2)n1 do in these assays?
CYP2C9 activ: 0.6; CYP2C19 activ: 0.7; CYP2C19 inhib: 26; CYP2C9 inhib: 36

How did CC(C)N=C(NC#N)SCc1ccc(F)cc1 do in these assays?
CYP2C9 activ: 0.4; CYP2C19 activ: 0.1; CYP2C19 inhib: 95*; CYP2C9 inhib: 63*

How did Cc1cc(C)nc(NS(=O)(=O)c2ccc(NC(=O)CCC3COc4ccccc4O3)cc2)n1 (stereo not given) do in these assays?
CYP2C9 activ: 0.9; CYP2C19 activ: 0.8; CYP2C19 inhib: 21; CYP2C9 inhib: 7

What do the screens show for `O=C(c1ccc2c(c1)OCCO2)N1CCN(Cc2ccccc2)CC1`?
CYP2C9 activ: 1.2; CYP2C19 activ: 0.3; CYP2C19 inhib: 67*; CYP2C9 inhib: -15

How did CS(=O)(=O)N1CCCC(C(=O)NCc2ccc(F)cc2)C1 (stereo not given) do in these assays?
CYP2C9 activ: 1; CYP2C19 activ: 1; CYP2C19 inhib: 1; CYP2C9 inhib: 0

What do the screens show for `Cc1cc(NCCCn2ccnc2)n2nc(C)c(-c3ccccc3)c2n1`?
CYP2C9 activ: 0.1; CYP2C19 activ: 0.1; CYP2C19 inhib: 90*; CYP2C9 inhib: 88*

Results for Cc1ccc(C(=O)CSc2nnc(COc3cccc(C)c3)o2)cc1 ?
CYP2C9 activ: 1; CYP2C19 activ: 1; CYP2C19 inhib: 4; CYP2C9 inhib: -1

Results for CC(=O)c1ccc(N(C(=O)Cc2c[nH]c3ccccc23)C(C(=O)NC2CCCCC2)c2cccs2)cc1 (stereo not given) ?
CYP2C9 activ: 0.4; CYP2C19 activ: 0.4; CYP2C19 inhib: 65*; CYP2C9 inhib: 58*

Results for Cc1ccc(/C=N/N2CCN(c3ccncc3S(=O)(=O)N3CCCCC3)CC2)cc1 ?
CYP2C9 activ: 0.9; CYP2C19 activ: 1; CYP2C19 inhib: -2; CYP2C9 inhib: 10

What do the screens show for `COc1ccc2c(c1)c1nc(SCC(C)C)n(CCO)c(=O)c1n2C`?
CYP2C9 activ: 0.7; CYP2C19 activ: 0.8; CYP2C19 inhib: 17; CYP2C9 inhib: 33

Results for O/N=C(\c1ccc(Cl)cc1)c1cc2ccccc2o1 ?
CYP2C9 activ: 0.6; CYP2C19 activ: 0.9; CYP2C19 inhib: 15; CYP2C9 inhib: 36

Results for COc1cc(NS(=O)(=O)c2ccc(F)cc2)c(C(=O)O)cc1OC ?
CYP2C9 activ: 0.4; CYP2C19 activ: 1; CYP2C19 inhib: 4; CYP2C9 inhib: 56*

How did Cc1csc(SCC(=O)Nc2sc3c(c2C#N)CCC3)n1 do in these assays?
CYP2C9 activ: 0.3; CYP2C19 activ: 0.9; CYP2C19 inhib: 9; CYP2C9 inhib: 69*

What do the screens show for `O=C(Nc1ccccc1)NC1(C(=O)N2CCN(c3ncccn3)CC2)CCCCC1`?
CYP2C9 activ: 1.2; CYP2C19 activ: 0.8; CYP2C19 inhib: 15; CYP2C9 inhib: -16

What do the screens show for `Cc1ccc(SCc2nc3ccccc3[nH]2)cc1`?
CYP2C9 activ: 0.5; CYP2C19 activ: 0.1; CYP2C19 inhib: 89*; CYP2C9 inhib: 50

Results for CCCn1c(Sc2nnnn2-c2ccccc2)n[nH]c1=O ?
CYP2C9 activ: 0.8; CYP2C19 activ: 0.9; CYP2C19 inhib: 13; CYP2C9 inhib: 17

How did COc1ccccc1NC(=O)CC1C(=O)Nc2c1c(=O)n(C)c(=O)n2C (stereo not given) do in these assays?
CYP2C9 activ: 0.4; CYP2C19 activ: 0.9; CYP2C19 inhib: 10; CYP2C9 inhib: 58*

How did CC1=C(C(=O)OC2CCCCC2)C(c2ccc(C)o2)C2=C(CCCC2=O)N1 (stereo not given) do in these assays?
CYP2C9 activ: 0.4; CYP2C19 activ: 0.6; CYP2C19 inhib: 42; CYP2C9 inhib: 60*

What do the screens show for `Cc1cc(C(=O)CSc2nnc(-c3ccccc3)n2C)c(C)n1C`?
CYP2C9 activ: 1; CYP2C19 activ: 0.2; CYP2C19 inhib: 78*; CYP2C9 inhib: 1

How did O=C(Nc1cccc2ncccc12)c1ccc(-c2ccc(Br)cc2)o1 do in these assays?
CYP2C9 activ: 0.9; CYP2C19 activ: 0.9; CYP2C19 inhib: 13; CYP2C9 inhib: 7

How did COc1cc(NS(=O)(=O)c2ccc(C)cc2)ccc1-n1cnnn1 do in these assays?
CYP2C9 activ: 0.3; CYP2C19 activ: 0.6; CYP2C19 inhib: 44; CYP2C9 inhib: 72*

How did Cc1cc(C)n(CC(O)Cn2ccc3ccccc32)n1 (stereo not given) do in these assays?
CYP2C9 activ: 0.6; CYP2C19 activ: 0.3; CYP2C19 inhib: 72*; CYP2C9 inhib: 41

How did CN(C)S(=O)(=O)c1ccc(NC(=O)CN2CCN(C(c3ccccc3)c3ccccc3)CC2)cc1 do in these assays?
CYP2C9 activ: 1; CYP2C19 activ: 1; CYP2C19 inhib: -4; CYP2C9 inhib: 3

Results for NC(=O)C1CCN(C(=S)c2cccs2)CC1 ?
CYP2C9 activ: 1; CYP2C19 activ: 0.8; CYP2C19 inhib: 23; CYP2C9 inhib: 3

Results for CC(C)C(=O)NS(=O)(=O)c1ccc(N)cc1 ?
CYP2C9 activ: 1.1; CYP2C19 activ: 1.2; CYP2C19 inhib: -18; CYP2C9 inhib: -12

Results for Cc1ccc(CN(CC(=O)N/N=C/c2ccccc2[N+](=O)[O-])S(=O)(=O)c2ccc(C)cc2)cc1 ?
CYP2C9 activ: 0.2; CYP2C19 activ: 0; CYP2C19 inhib: 97*; CYP2C9 inhib: 85*

Results for Cc1ccc(N2C(=O)CC(Sc3ncn[nH]3)C2=O)cc1C (stereo not given) ?
CYP2C9 activ: 0.9; CYP2C19 activ: 0.7; CYP2C19 inhib: 26; CYP2C9 inhib: 15

What do the screens show for `COc1ccc(-c2c3c(=O)n(C)c(=O)n(C)c3cn2Cc2cccnc2)cc1`?
CYP2C9 activ: 0.9; CYP2C19 activ: 0.7; CYP2C19 inhib: 28; CYP2C9 inhib: 5

Bioassay records as filed in PubChem BioAssay.
